Pf growth 96h: inhibits malaria parasite growth, 96 h; AID 504834; Potency, µM (doses to about 28.7 µM), for the others: top-dose activity change, negative = inhibition, most hits filed as inhibitors; actives 6.9% (n = 320,000); P. falciparum luciferase reporter growth, 96 h; note: potency is the fitted concentration of half-maximal effect; % is set by controls: 0 for no effect and ±100 for the full control effect
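P. falciparum expressing integrated firefly luciferase, in erythrocytes at 2% hematocrit, 0.05% parasitemia, incubated with compounds 96 h at 37 C, 5% CO2. Growth inhibition read as loss of luminescence; two-generation exposure targets delayed-death apicoplast inhibitors.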
Sm TGR block: S. mansoni TGR enzyme inhibition. Q962Y6. purified TGR, DTNB reduction, TNB absorbance 405 nm. Potency, µM (titrated, usually from 114 µM), for inactives: top-dose activity change, negative = inhibition, usual class: inhibitors. actives 3% (n = 360,000). AID 485364; note: potency is the fitted concentration of half-maximal effect; % is set by controls: 0 for no effect and ±100 for the full control effect; nearly all actives have a fitted effect of over 60% in size
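First, TGR (20 nM dispensed) and NADPH were mixed with compound. Second, a 15 min room-temperature incubation followed. Third, further NADPH and then DTNB were added to start the reaction. Finally, TNB absorbance was monitored kinetically.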
HCMV inh: inhibitors of human cytomegalovirus. HFF cells, HCMV-luciferase reporter, 72 h; hits give low values. activity change, negative = inhibition, % at 57.5 µM. actives 4.5% (n = 410,000). AID 1259415; in the data active = activity change below about -60%; inconclusive = no clear call, values can overlap the other calls; inactive = above about -39%; note: % is set by controls: 0 for no effect and ±100 for the full control effect
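Inhibition of viral replication was scored as loss of reporter luminescence in HFFs infected with HCMV-luciferase (MOI 1 PFU/cell) for 72 h; compounds tested at 2 doses, normalized to buffer and Salinomycin controls.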
HCV inhibitor: inhibitors of hepatitis C virus infection | actives 3.4% (n = 340,000) | AID 651820 | Huh7.5.1 HCVcc-Cre infection, luciferase reporter, 44 h | Potency, µM (titrated, usually from 41.8 µM), for inactives: top-dose activity change, negative = inhibition, most hits filed as inhibitors; note: potency is the fitted concentration of half-maximal effect; % is set by controls: 0 for no effect and ±100 for the full control effect
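Infectious HCVcc-Cre (~0.5 moi) was added to cells just after compound, with cells seeded 4 h earlier at 1,000 per well. Luciferase activity after 44 h culture reported infection; substrate was incubated 15 min at room temperature before reading.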
SARS PLpro yeast: blocks SARS-CoV papain-like protease in a yeast assay. S. cerevisiae expressing SARS-CoV PLpro, growth rescue. Potency, µM (series often up to 32.9 µM), inactives show at the highest dose activity, positive = growth rescue, usual class: activators. actives 0.19% (n = 330,000). AID 485353; calls by dose curve; note: potency is the fitted concentration of half-maximal effect; 0% is about no effect; nearly all actives have a fitted effect of over 55% in size
Pf growth 48h: P. falciparum growth inhibition at 48 hours (one generation) | P. falciparum luciferase growth in erythrocytes, 48 h | Potency, µM (series often up to 28.7 µM), without a hit: top-dose activity change, negative = inhibition, usual class: inhibitors | actives 5.9% (n = 310,000) | AID 504832; note: potency is the fitted concentration of half-maximal effect; % is set by controls: 0 for no effect and ±100 for the full control effect
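Luciferase-expressing P. falciparum in infected erythrocytes (2% hematocrit, 0.1% parasitemia final) in RPMI 1640/0.5% Albumax were exposed to compound for 48 hours at 37 C, 5% CO2; growth read as luminescence.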
Starred values were filed as active, the others as inactive; ? = inconclusive; . = not tested or not shown; ! = not active in a repeat. Only some compounds are listed: those with a hit (about 15% of all), similar ones and a draw of the others. Unless noted, calls come from the whole dose curve; as a rule, active = well fitted curve in the direction sought with a large enough effect; inconclusive = small, poorly fitted or top-dose-only effect, or another doubt; inactive = no such curve, though single readings can be large; an effect the other way counts as inactive or inconclusive.

SMILES	Pf growth 96h	Sm TGR block	HCMV inh	HCV inhibitor	SARS PLpro yeast	Pf growth 48h
COc1cc(Cl)c(NC(=O)c2cc3ccccn3n2)c(OC)c1	.	-0.8%	55.1	.	.	.
COc1ccc(N(CC(=O)NCCC2=CCCCC2)S(=O)(=O)c2ccc(C)cc2)cc1	?	.	.	.	-0.5%	?
O=c1[nH]c(SCc2ccc(F)cc2Cl)nc2ccccc12	33.8%	-16.9%	-20.4	-24.0%	-1.5%	1.9%
BrC(=C\c1ccccc1)/C=N/Nc1ccc2nncn2n1	13.3%	?	?	?	-1.0%	-13.2%
CCN(CC)S(=O)(=O)c1ccc(NC(=O)NCc2noc3ccc(C)cc23)cc1	.	5.8%	-39.5	.	.	.
COc1ccc(Cl)cc1C(=O)Nc1ccc(NC(=O)C(C)C)cc1	17.3%	7.0%	?	3.98µM*	-0.6%	-22.8%
CN(C)CCCN(Cc1ccccc1)C(=S)Nc1ccc(SC(F)F)cc1	?	5.7%	?	?	-2.9%	?
Cc1ccc(NC(=O)C2CCN(S(=O)(=O)c3cccc(C(F)(F)F)c3)CC2)nc1	18.1%	0.6%	-93.6*	?	.	45.6%
O=C(O)c1cc(-c2ccccc2)n(-c2ccccc2C(=O)O)n1	42.2%	-0.1%	-99.9*	14.2%	-2.1%	5.7%
COc1ccc(Br)cc1C(=O)Nc1cc(C)cc(C)c1	?	2.7%	-37.2	5.62µM*	5.8%	-12.7%
CCc1cc(=S)n2c([nH]c3ccccc32)c1C#N	7.9%	1.58µM*	.	-13.0%	-10.9%	12.3%
O=C1CC(N2CCN(c3ccccc3F)CC2)C(=O)N1c1ccc(F)cc1 (configuration not stated)	.	.	8.5	35.0%	.	.
COc1ccc(OC)c([N+](=O)[O-])c1C(N)=O	0.3%	79.4µM*	14.5	-3.9%	-0.8%	4.4%
COCCCNC(=O)CN1C(=O)COc2ccc(S(=O)(=O)N3CCCC3)cc21	.	-7.1%	-5.5	.	.	.
CSCCC(NC(=O)c1ccc(Cl)cc1Cl)C(=O)N1CCN(C(=O)c2ccccc2)CC1 (configuration not stated)	.	.	0.0	-23.0%	.	.
O=C(C[n+]1ccccc1)N/N=C/c1ccc(Br)cc1	2.94µM*	-1.1%	-27.6	4.5%	0.8%	10.4µM*
CCOC(=O)C(NCc1ccc2c(c1)OCO2)(NC(=O)c1ccccc1)C(F)(F)F (configuration not stated)	37.0%	0.2%	-61.2*	9.5%	3.9%	14.8%
Cc1cccc(C)c1OCCOC(=O)c1n[nH]c2ccccc12	7.2%	19.7%	?	?	-12.7%	-1.7%
Cc1onc(-c2c(F)cccc2Cl)c1C(=O)N=C(N)N1CCCC1	-9.7%	6.1%	-5.2	-17.7%	2.9%	6.3%
O=C(C[n+]1ccccc1)Nc1cc(C(F)(F)F)ccc1Cl	31.2%	-6.9%	36.5	-1.4%	4.5%	-0.5%
Cc1ccc(C(=O)OCC(=O)Nc2ncc(Cl)cc2Cl)cc1NC(=O)c1ccco1	14.6%	44.7µM*	11.2	-1.4%	7.5%	.
Oc1ccc2ccccc2c1CNc1ccc(Br)cn1	?	0.0%	45.8	?	-12.4%	-9.4%
COC(=O)C1=C(c2ccc(F)cc2OCc2ccccc2)C[C@@H]2CC[C@H]1N2C(=O)N1CCCCC1	?	-15.7%	-13.6	?	2.1%	?
O=C(COc1ccccc1F)N1N=C(c2cccs2)CC1c1ccco1 (configuration not stated)	?	25.1µM*	-24.1	-10.1%	-2.8%	?
CC(C)(C)OC(=O)N1CCC(C(=O)N2CCCCCC2)CC1	11.7µM*	-2.8%	13.9	16.4%	5.4%	0.8%
SMILES	Pf growth 96h	Sm TGR block	HCMV inh	HCV inhibitor	SARS PLpro yeast	Pf growth 48h
Cc1ccc(O)c(C(=O)c2coc(=N)c(C(=O)NC(C)C)c2)c1	.	11.7%	17.4	-11.0%	1.8%	?
C=CCSc1nnc(Cc2c(C)[nH]c3ccccc23)o1	8.28µM*	-33.7%	9.8	?	12.3%	3.8%
O=C(O)C1OC2OC3(CCCCC3)OC2C2OC3(CCCCC3)OC12 (configuration not stated)	1.47µM*	-4.9%	-34.2	34.9%	-16.0%	13.0%
COc1ccc(OC)c(Nc2nc(-c3sc(N)nc3C)cs2)c1	.	-28.5%	-3.6	?	-2.0%	14.7µM*
CN(Cc1ccco1)Cc1ccc(O)c2ncccc12	10.4µM*	0.708µM*	.	.	-0.4%	?
O=C(c1cc2ccccn2n1)N1CCN(c2cccc(C(F)(F)F)c2)CC1	9.28µM*	67.1%	-67.7*	3.6%	-4.7%	5.3%
O=C(Cn1ccc(NC(=O)OCc2ccccc2)nc1=O)NCCc1ccccn1	-18.3%	31.6µM*	-2.6	5.1%	-1.1%	30.1%
Cc1cccc(N(C)S(=O)(=O)c2nnc(NC(=O)c3ccco3)s2)c1	?	-31.3%	0.0	-1.5%	0.6%	12.3%
O=C(Nc1nnc(C2=COCCO2)o1)c1ccc([N+](=O)[O-])cc1	?	-3.1%	-97.8*	8.9%	1.6%	?
Cc1ccc(-c2nc(CS(=O)CC(=O)NCCCN3CCN(Cc4ccccc4)CC3)c(C)o2)cc1 (configuration not stated)	6.57µM*	-14.5%	-75.5*	10µM*	4.9%	?
BrC(=C\c1ccccc1)/C=N/n1cnnc1	26.3%	-16.1%	-98.5*	10µM*	-7.5%	10.4µM*
C/C(=N\NC(=O)CC#N)C1COc2ccccc2O1 (configuration not stated)	5.2%	-1.7%	-29.4	-9.4%	-0.9%	27.0%
Cc1ccc(C2CC(=O)C(C=NCCN3CCN(C(=O)Cc4ccccc4)CC3)=C(O)C2)cc1 (configuration not stated)	-2.5%	22.4µM*	10.0	19.7%	-4.9%	19.0%
Cc1ccc(-c2noc(CCC(=O)N3CCN(c4cccc(C(F)(F)F)c4)CC3)n2)cc1	?	-0.7%	-21.1	11.2µM*!	-2.1%	-29.7%
Cc1cc(NN=Cc2ccccn2)nc2c(C)cccc12	.	.	-16.0	.	.	.
CC(C)(C)N1C(=O)c2ccccc2NC(=O)C1C(=O)NCc1ccco1 (configuration not stated)	.	.	22.6	.	.	.
CNc1nc(SCc2ccccc2Cl)nc2c1CCCC2	14.7µM*	13.7%	-39.9	7.08µM*	-32.6%	13.1µM*
Cc1ccccc1-n1c(/C=C/c2c(C)[nH]c3ccccc23)nc2ccccc2c1=O	.	5.8%	?	.	.	.
COc1ccc2sc(N(CCCN(C)C)C(=O)c3ccc(S(=O)(=O)N4CCc5ccccc5C4)cc3)nc2c1	?	-4.2%	-97.6*	?	0.4%	?
Cc1ccc2nc(-c3ccncc3)c(Nc3ccccc3C)n2c1	.	-4.4%	?	.	.	.
